Hits are enriched below; roughly 21% of the tested compounds scored in any of these assays.
Shiga toxin inh = Shiga toxin inhibition; 290,000 tested, 9.2% active; inhibition, % at 38.7 µM; AID 2315; Vero cells, Shiga toxin protein synthesis inhibition reporter; in the data active = inhibition mostly above about 28%, no sharp cut-off; inactive = mostly below about 43%
AMA1-RON2 inh = inhibitors of Plasmodium falciparum AMA1-RON2 interaction; AlphaScreen AMA1-biotinylated RON2 peptide binding; Potency, µM (doses to about 58.2 µM), most hits filed as inhibitors; 360,000 tested, 0.2% active; also: nearly all actives have a fitted effect of over 45% in size
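AMA1 (3D7) with his tag at 25 nM final met compounds first, then biotinylated RON2 peptide at 25 nM; detection used donor plus acceptor beads, 10 µg/mL apiece, read by AlphaScreen after 30 min at room temperature.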
CHX counter = affects cycloheximide protein synthesis inhibition readout, counter-screen; cell reporter, cycloheximide protein synthesis inhibition counterscreen; max response, %; 300,000 tested, 12% active; in the data active = max response mostly above about 13%, no sharp cut-off; inactive = mostly below about 14%; also: read at 38.3 µM for the half of the compounds with a filed dose
HCV inh = blocks hepatitis C virus | Huh7.5.1 HCVcc-Cre infection, luciferase reporter, 44 h | Potency, µM (highest dose often 41.8 µM), hits mostly inhibitors | 340,000 tested, 3.4% active
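Reporter virus HCVcc-Cre (~0.5 moi) infects cells exposed to compound; seeding density 1,000 cells/well with 4 h settling beforehand. Luminescence, 15 sec read, taken 44 h post-infection following a 15 min RT substrate incubation.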
Pf growth 96h = P. falciparum growth inhibition at 96 hours. AID 504834. 320,000 tested, 6.9% active. Potency, µM (highest dose often 28.7 µM), usual class: inhibitors. P. falciparum luciferase reporter growth, 96 h
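Delayed-death screen, second-generation endpoint: infected erythrocytes, 2% hematocrit, 0.05% parasitemia final; 96 hours at 37 C, 5% CO2; luciferase detection reagent; luminescence decrease equals reduced growth.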
Pf growth 48h = inhibits P. falciparum growth in the first generation, 48 h | P. falciparum luciferase growth in erythrocytes, 48 h | Potency, µM (top dose mostly 28.7 µM), hits mostly inhibitors | 310,000 tested, 5.9% active | AID 504832
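A one-generation exposure of luciferase-tagged malaria parasites in RPMI 1640/Albumax erythrocyte culture, 37 C and 5% CO2. Inhibition is inferred from decreased luminescence after adding detection reagent.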
Each line names hits and unclear results; the compound was inactive in the other large screens. Unless noted, calls follow the shape of the dose curve; as a rule, active = well fitted curve in the direction sought with a large enough effect; inconclusive = small, poorly fitted or top-dose-only effect, or another doubt; inactive = no such curve, though single readings can be large; an effect the other way counts as inactive or inconclusive.

CCCCNC(=O)c1ccc(CNc2c(N3CCC(C(=O)OCC)CC3)c(=O)c2=O)cc1	HCV inh inconclusive, Pf growth 96h inconclusive, Pf growth 48h 11.7µM
CCC(=O)NC1=C(Cl)C(=O)C(NC(=O)CC)=C(Cl)C1=O	CHX counter 14, HCV inh inconclusive, Pf growth 96h 4.7µM, Pf growth 48h 7.4µM
CCC(=O)N1CCN=C1SCc1cccc(F)c1	Pf growth 96h inconclusive
Cc1ccsc1/C=N/NC(=O)c1cccs1	Shiga toxin inh 77.0, CHX counter 33.0
CCc1nnc(NC(=O)CN2CCN(CC)CC2)s1	none
CN1C(=O)N(C)C(=O)C2(Cc3cc(NC(=O)c4ccccc4Cl)ccc3N3CCCC32)C1=O (centres undefined)	Pf growth 96h 5.2µM, Pf growth 48h inconclusive
Cc1ccc(C)c(-c2nc3cc(N)ccc3o2)c1	Shiga toxin inh 28, HCV inh inconclusive (no result: Pf growth 96h)
Cc1ccc(N=C2C(=O)Nc3c(C)cccc32)cc1	Pf growth 96h 10µM
CCCCN1C(=O)N(C)C2NC(=O)NC21 (centres undefined)	none (no result: Pf growth 48h)
O=C(CN1CCN(Cc2ccccc2)CC1)N/N=C/c1ccc(Br)s1	none
Cc1ccc(N/C=C/C(=O)c2cccs2)cc1C	CHX counter 31.2, HCV inh inconclusive
COCCCNC(=O)c1ccc(Cn2c(=O)c3ccccc3n(Cc3cc(C)ccc3C)c2=O)cc1	AMA1-RON2 inh inconclusive, HCV inh inconclusive, Pf growth 48h 13µM (no result: Pf growth 96h)
CC(=O)C1=C(O)C(=O)N(c2ccc(O)cc2)C1c1ccc(C)cc1 (centres undefined)	none
CC(C)CCOc1ccc(C2CC(=O)N(C)C2=O)cc1 (centres undefined)	CHX counter 21.1
CCOc1ccc(OCCCC(=O)ON=C(N)c2ccccc2Cl)cc1	Pf growth 48h inconclusive (no result: Shiga toxin inh, CHX counter)
C[C@H]1CN([C@@H](C)CO)S(=O)(=O)c2ccc(Br)cc2O[C@@H]1CN(C)S(=O)(=O)c1ccccc1F	none (no result: Shiga toxin inh, CHX counter, HCV inh, Pf growth 96h, Pf growth 48h)
